# Test results as given in ChEMBL document CHEMBL3988442, “University of Dundee, Small-Polar-MMV Screening Library” (2021).
# For some of these results: Entries with a potency or affinity are not part of this list.
# Legend:
# Set-up in all cases: scale not given: direction of the effect not stated beside the values
# [1] = biological target: Protein translocase subunit SecA (Escherichia coli (strain K12)) (UniProt P10408); test: Assay to Identify E. coli SecA ATPase Inhibitors; format: functional; conditions: 30 µM
# Chain of Protein translocase subunit SecA (Escherichia coli (strain K12)) (P10408 whole entry): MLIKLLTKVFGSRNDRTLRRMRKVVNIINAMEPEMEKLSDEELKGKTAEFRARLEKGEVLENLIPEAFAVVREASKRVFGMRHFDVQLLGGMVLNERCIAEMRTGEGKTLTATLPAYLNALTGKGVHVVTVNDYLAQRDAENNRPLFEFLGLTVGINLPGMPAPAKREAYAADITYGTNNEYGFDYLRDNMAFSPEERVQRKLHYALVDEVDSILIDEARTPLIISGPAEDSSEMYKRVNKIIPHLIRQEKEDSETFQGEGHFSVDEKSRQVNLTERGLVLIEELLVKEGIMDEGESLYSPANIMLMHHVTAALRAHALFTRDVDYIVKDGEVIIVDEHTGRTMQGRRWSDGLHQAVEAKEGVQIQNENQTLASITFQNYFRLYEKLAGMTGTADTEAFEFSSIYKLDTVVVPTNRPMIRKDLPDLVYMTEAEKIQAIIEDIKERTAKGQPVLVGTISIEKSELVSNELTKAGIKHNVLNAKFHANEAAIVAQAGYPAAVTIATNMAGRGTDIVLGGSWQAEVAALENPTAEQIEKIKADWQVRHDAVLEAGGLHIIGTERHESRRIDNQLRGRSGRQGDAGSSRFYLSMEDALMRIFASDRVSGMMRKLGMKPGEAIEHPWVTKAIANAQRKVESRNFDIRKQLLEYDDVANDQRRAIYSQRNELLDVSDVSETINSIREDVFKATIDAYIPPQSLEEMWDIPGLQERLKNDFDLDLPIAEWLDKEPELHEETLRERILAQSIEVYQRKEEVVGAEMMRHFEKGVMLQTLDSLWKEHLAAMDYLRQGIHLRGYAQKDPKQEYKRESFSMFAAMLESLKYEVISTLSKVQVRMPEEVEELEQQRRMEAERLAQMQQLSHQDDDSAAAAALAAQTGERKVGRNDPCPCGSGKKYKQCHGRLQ
# [2] = biological target: T1, Ubiquitin-activating enzyme e1, putative (Leishmania donovani (strain BPK282A1)) (UniProt E9BSI1); test: Leishmania donovani Ubiquitin Activating Enzyme (LdE1); format: functional; conditions: 30 µM
# T1 sequence (whole entry): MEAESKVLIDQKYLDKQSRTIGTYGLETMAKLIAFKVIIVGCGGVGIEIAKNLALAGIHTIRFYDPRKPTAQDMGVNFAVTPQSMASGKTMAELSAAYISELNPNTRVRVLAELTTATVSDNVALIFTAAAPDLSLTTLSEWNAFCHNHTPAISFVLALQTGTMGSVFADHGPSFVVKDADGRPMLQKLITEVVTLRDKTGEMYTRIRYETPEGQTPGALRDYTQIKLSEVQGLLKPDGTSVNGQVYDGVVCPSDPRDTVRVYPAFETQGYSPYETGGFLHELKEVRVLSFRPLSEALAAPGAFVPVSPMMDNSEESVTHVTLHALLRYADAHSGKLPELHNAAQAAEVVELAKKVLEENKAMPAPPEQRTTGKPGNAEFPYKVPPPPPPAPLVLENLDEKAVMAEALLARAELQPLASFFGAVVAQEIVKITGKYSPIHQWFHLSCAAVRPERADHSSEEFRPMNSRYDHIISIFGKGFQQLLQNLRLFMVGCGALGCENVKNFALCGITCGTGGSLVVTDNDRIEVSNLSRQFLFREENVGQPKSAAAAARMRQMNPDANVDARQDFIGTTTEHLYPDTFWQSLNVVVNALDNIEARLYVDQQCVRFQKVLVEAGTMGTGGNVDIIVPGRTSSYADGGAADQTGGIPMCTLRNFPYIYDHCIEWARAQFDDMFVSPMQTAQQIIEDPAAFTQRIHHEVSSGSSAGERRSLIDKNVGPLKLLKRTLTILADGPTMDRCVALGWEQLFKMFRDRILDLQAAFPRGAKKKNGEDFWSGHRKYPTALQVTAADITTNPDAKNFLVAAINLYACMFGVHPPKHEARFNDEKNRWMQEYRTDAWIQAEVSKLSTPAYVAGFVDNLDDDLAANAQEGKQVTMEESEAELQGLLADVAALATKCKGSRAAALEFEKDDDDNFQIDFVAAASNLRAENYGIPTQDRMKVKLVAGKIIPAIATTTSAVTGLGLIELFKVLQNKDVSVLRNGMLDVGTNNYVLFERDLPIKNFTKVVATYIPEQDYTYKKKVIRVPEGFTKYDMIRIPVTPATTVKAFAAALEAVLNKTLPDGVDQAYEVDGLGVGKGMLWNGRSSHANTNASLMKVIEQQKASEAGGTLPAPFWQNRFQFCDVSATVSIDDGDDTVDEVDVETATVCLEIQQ
# [3] = biological target: AMP-activated protein kinase, AMPK (Homo sapiens) (UniProt P54646+O43741+P54619+Q9UGJ0+Q9Y478+Q13131+Q9UGI9); test: AMP-dependent Kinase enzyme assay. An in vitro enzyme assay that detects ADP turnover that is directly proportional to AMPK activity. This uses naive AMPK that is activated during the assay with MK-8722; format: functional; conditions: 30 µM
# [4] = biological target: Sialic acid-binding Ig-like lectin 9 (Homo sapiens) (UniProt Q9Y336); test: Hs-Siglec9 ALPHAscreen SOP 20170721; conditions: 10 µM
# Chain of Sialic acid-binding Ig-like lectin 9 (Homo sapiens) (Q9Y336 whole entry): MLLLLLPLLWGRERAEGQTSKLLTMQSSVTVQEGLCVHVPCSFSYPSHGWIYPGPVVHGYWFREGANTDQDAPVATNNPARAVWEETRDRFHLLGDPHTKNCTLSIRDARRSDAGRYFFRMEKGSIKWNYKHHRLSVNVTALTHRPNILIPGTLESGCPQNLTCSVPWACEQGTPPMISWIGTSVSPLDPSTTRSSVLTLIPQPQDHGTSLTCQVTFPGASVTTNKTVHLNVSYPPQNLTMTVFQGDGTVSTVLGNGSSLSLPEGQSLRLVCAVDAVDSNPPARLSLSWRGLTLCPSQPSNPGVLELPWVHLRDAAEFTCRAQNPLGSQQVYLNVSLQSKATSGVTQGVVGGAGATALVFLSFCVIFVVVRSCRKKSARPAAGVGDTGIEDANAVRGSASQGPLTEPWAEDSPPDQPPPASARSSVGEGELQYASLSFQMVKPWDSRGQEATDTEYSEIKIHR
# [5] = system: Trypanosoma cruzi; test: Trypanosoma cruzi phosphomannomutase and mannose-1-phosphate guanylyltransferase assay; format: functional; conditions: 10 µM
# [6] = biological target: T2, Arginase-2, mitochondrial (Homo sapiens) (UniProt P78540); test: in vitro enzyme assay to detect the production of urea directly proportional to the activity of Arginase II; format: functional; conditions: 33.3 µM; note: in the data most compounds retested in dose-response had high values
# T2 sequence (whole entry): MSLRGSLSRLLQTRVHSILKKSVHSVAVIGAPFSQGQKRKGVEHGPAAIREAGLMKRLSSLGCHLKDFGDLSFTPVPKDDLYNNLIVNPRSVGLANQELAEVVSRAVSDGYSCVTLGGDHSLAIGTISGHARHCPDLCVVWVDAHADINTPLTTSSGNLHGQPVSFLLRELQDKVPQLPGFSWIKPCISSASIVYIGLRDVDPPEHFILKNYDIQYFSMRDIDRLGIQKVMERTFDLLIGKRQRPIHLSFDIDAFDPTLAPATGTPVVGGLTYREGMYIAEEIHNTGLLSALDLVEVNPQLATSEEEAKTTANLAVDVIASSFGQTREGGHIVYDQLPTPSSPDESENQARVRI
# [7] = biological target: T3, Proteasome subunit beta (Trypanosoma cruzi) (UniProt O96673); test: Trypanosoma cruzi proteasome chymotrypsin-like activity (TcProtChymo) assay.; note: in the data most compounds retested in dose-response had high values; format: functional; conditions: 9.37 µM
# T3 sequence (whole entry): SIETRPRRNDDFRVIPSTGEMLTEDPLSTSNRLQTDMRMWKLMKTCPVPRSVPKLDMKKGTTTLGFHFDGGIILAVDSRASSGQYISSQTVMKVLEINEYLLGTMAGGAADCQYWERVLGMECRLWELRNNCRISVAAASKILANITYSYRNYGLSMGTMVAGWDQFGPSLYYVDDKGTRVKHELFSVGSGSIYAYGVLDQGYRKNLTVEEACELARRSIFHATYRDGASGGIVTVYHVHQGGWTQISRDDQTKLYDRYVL
# [8] = species: Homo sapiens; test: To identify inhibition of the IFN signalling (Jak-Stat) pathway via expression of an eGFP reporter gene under the control of an IFN-stimulated response element (ISRE) containing MxA promoter.; format: functional; conditions: 30 µM
# [9] = biological target: T4, Tyrosyl-tRNA synthetase, putative (Trypanosoma cruzi (strain CL Brener)) (UniProt Q4DSP6); test: Trypanosoma cruzi tyrosyl tRNA synthetase (TcYRS) _High Tyrosine SOP; format: functional; conditions: 30 µM; note: in the data most compounds retested in dose-response had high values
# T4 sequence (whole entry): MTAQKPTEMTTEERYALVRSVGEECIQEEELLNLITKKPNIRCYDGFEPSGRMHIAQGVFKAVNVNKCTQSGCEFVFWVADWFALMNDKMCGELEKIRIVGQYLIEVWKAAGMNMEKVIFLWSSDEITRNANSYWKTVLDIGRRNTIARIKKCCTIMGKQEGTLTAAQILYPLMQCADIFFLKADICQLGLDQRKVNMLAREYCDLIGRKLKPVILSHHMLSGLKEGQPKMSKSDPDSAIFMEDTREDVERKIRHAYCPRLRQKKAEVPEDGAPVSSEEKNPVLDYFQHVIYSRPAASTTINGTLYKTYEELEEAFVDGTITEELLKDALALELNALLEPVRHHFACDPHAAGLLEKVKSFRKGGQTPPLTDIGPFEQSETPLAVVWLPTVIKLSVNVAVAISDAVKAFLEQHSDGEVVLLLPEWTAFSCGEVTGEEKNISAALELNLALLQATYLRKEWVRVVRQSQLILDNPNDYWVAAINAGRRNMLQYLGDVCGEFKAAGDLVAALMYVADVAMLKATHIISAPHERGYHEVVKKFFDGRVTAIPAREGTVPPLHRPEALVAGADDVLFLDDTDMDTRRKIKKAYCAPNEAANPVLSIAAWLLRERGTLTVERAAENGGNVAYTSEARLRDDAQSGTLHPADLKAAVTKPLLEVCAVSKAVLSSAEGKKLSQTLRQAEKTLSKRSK
# [10] = biological target: T4, Tyrosyl-tRNA synthetase, putative (Trypanosoma cruzi (strain CL Brener)); test: Trypanosoma cruzi tyrosyl tRNA synthetase (TcYRS) SOP; format: functional; conditions: 30 µM
# [11] = biological target: Chromo domain-containing protein 1 (Saccharomyces cerevisiae (strain ATCC 204508 / S288c) (Baker's yeast)) (UniProt P32657); test: ScCHD-1 Enzyme Inhibition Assay; format: functional; conditions: 30 µM; note: in the data most compounds retested in dose-response had high values
# Chain of Chromo domain-containing protein 1 (Saccharomyces cerevisiae (strain ATCC 204508 / S288c) (Baker's yeast)) (P32657 whole entry, the tested form may be a part): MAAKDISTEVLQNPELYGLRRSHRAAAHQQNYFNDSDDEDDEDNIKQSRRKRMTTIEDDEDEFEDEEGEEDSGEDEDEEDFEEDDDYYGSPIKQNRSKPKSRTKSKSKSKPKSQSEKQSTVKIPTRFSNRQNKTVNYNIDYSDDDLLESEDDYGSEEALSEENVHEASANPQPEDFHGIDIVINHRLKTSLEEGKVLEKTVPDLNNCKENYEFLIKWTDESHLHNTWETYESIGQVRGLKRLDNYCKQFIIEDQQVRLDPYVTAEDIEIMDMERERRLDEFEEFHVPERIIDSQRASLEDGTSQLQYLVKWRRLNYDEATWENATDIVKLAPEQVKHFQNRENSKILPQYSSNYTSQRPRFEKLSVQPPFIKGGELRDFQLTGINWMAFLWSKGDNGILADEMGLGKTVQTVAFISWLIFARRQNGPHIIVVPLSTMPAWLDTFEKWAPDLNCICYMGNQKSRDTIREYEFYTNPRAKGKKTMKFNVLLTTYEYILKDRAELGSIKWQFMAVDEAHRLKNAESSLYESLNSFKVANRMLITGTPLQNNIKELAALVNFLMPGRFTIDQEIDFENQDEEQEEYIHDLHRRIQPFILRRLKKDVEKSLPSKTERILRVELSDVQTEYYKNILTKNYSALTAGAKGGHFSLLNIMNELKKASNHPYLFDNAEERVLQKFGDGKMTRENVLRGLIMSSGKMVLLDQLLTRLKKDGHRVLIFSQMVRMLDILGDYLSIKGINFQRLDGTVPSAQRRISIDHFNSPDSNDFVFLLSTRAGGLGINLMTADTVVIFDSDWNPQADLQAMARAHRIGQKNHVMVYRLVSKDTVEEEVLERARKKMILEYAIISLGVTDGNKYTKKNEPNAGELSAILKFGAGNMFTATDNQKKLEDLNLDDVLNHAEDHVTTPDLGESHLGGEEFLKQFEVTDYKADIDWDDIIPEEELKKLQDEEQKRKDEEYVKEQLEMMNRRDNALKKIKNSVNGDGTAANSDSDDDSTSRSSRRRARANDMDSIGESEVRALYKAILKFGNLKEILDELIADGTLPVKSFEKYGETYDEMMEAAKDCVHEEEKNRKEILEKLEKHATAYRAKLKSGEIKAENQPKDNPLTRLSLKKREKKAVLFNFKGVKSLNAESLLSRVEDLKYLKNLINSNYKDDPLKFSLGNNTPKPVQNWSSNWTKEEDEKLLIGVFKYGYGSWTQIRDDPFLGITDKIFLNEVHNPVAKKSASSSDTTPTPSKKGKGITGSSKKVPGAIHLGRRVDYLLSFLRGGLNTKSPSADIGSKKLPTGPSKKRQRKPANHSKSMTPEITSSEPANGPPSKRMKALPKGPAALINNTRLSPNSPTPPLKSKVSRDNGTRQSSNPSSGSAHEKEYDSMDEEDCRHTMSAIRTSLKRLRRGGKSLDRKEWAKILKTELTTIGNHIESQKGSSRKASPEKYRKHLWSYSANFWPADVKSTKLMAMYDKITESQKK
Compound,Percent Effect [1] [%],Percent Effect [2] [%],Percent Effect [3] [%],Percent Effect [4] [%],Percent Effect [5] [%],Percent Effect [6] [%],Percent Effect [7] [%],Percent Effect [8] [%],Percent Effect [9] [%],Percent Effect [10] [%],Percent Effect [11] [%]
Cc1cccc(-c2nc(CN3CCc4cnc(C)nc4C3)no2)c1,-6.65,7.79,64,10.5,0.374,1.42,0.169,-1.99,10.7,9.76,-4.89
CC(C)c1noc(CCCC(=O)N2CCC(Cc3cccnc3)CC2)n1,1.54,-2.53,1.06,8.41,-6.14,4.18,-2.05,16.4,0.493,-3.8,-3.44
CC(=O)c1ccccc1C(=O)NCC1(CO)CC1,-0.313,10.8,-5.63,7.79,1.16,-4.29,3.79,21.2,4.76,-4.88,-0.424
CCCNC(=O)c1ccc(NC(=O)c2cccc(OCC)c2)cc1,1.49,-5.41,0.466,-0.164,-1.16,0.952,7.07,3.02,0.529,2.44,2.44
Cc1ccc(CNC(=O)NCc2cccnc2N(C)C)s1,-4.97,15.6,7.34,4.07,-4.68,-3.2,1.35,19.1,8.74,12.2,-5.69
Cc1ccc(CN2CCc3c(C(=O)N(C)C)nn(C)c3C2)s1,-1.04,8.22,-3.87,6.86,5.95,0,18.6,6.25,8.33,11.1,-4.79
O=C(COCc1nc(-c2ccncc2)no1)N1CCCCCC1,-5.55,5.2,-3.82,21.3,-35.1,-55.2,8.65,15.5,5.38,13.6,120
O=C(NCc1ccoc1)NC1CCCN(c2ncccn2)C1 (stereo unspecified),-3.31,7.89,6.88,0.569,4.97,-8.28,15.8,20.9,3.19,13,-3.64
CC(C)NC(=O)Nc1ccc(CS(=O)(=O)C(C)(C)C)cc1,-3.43,2.63,7.37,5.76,-2.82,-2.37,23.1,7.3,2.13,10.4,-2.88
Cc1cccc(CN2C[C@@H]3CN(C(=O)NC(C)C)C[C@@H]3C2=O)c1,0.524,5.2,3,7.17,-1.87,-35.9,11.2,-7.06,6.45,13.6,1
O=C1CCC2(CCCN(c3ncc(F)cn3)CC2)N1CC1CC1 (stereo unspecified),-4,7.79,3.94,5.12,1.08,5.81,12.7,14.5,6.35,16.7,-4.57
